# Source: PubChem
# Sampled rows, rich in hits. Any-hit rate of the full collection: about 1.5%.
# Vc quorum ag-1: inducers of Vibrio cholerae quorum light production without autoinducers. activation, % at 18.7 µM. 0.16% of 350,000 active. AID 588436. V. cholerae BH1578 lux reporter, luminescence, 6 h; in the data active means activation mostly above about 9.7%, no sharp cut-off
# PrPC surface inh: inhibitors of human cell surface prion protein PrPC; P04156; TR-FRET read-out; inhibition, % at 13.8 µM; 0.43% of 370,000 active; AID 720596; in the data active means inhibition above about 24%; further: 0% = median of the test wells and 100% = reference compound wells
# CCHF vOTU inh: blocks the CCHF virus ovarian tumor domain protease; CCHFV vOTU protease, Pep-AMC fluorescence; inhibition, % at 11.5 µM; 0.55% of 370,000 active; AID 651958; in the data active means inhibition above about 30%; further: 0% = vehicle wells with enzyme and 100% = no enzyme wells
# VHR inh abs: DUSP3 (human) phosphatase inhibition; P51452; recombinant VHR phosphatase, pNPP absorbance; inhibition, % at 13.3 µM; 0.52% of 290,000 active; in the data active means inhibition above about 50%
# PriA SSB inh: K. pneumoniae PriA-SSBct interaction inhibition; AlphaScreen SSBct-PriA binding, biotinylated peptide; inhibition, % at 33 µM; 0.6% of 430,000 active; in the data active means inhibition mostly above about 37%, no sharp cut-off; inactive means mostly below about 20%;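 further: plate controls were negative control peptide for no effect and reference peptide for full effect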
# TcdB GH inh: TcdB glycohydrolase inhibition; P18177; AID 652162; inhibition, % at 9.99 µM; TcdB glycohydrolase enzymatic assay, plate reader; 0.24% of 350,000 active; in the data active means inhibition above about 10%
# Vc quorum ag-2: induces V. cholerae light production without autoinducers; 620 tested, under 10 active; V. cholerae BH1578 lux reporter, luminescence, 6 h; shares compounds with Vc quorum ag-1; activation, % at 50 µM; AID 602243; call rule not given here
# HeLa tox: cytotoxicity in HeLa cells at 24 hours. AID 624140. HeLa viability, CellTiter-Glo ATP luminescence. 25 tested, under 10 active. activity change, negative = cytotoxicity, % at 35 µM. shares compounds with Vc quorum ag-1;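 active means signal drop with fitted half-maximal concentration at or below twice the highest valid dose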
# Numbers without * were called inactive; i = inactive; / = not tested or not shown; + = active, no number.
SMILES,Vc quorum ag-1,PrPC surface inh,CCHF vOTU inh,VHR inh abs,PriA SSB inh,TcdB GH inh,Vc quorum ag-2,others
CCOC(=O)c1ccc2nc(C)c(C)nc2c1,i,-7,3,27,1,1,/,
O=S(=O)(Cc1ccc(Cl)cc1)N1CCN(Cc2ccccc2)CC1,122*,/,/,-4,-5,-1,0,
Cc1noc(C)c1S(=O)(=O)NCCC(O)c1cccn1C (centres undefined),/,/,/,/,3,/,/,
COc1cc2c(cc1OC)C(c1ccc(C)cc1)NC(=O)C2 (centres undefined),100*,2,2,-11,-12,-4,1,
CCN(C(=O)COc1ncnc2ccc(Br)cc12)C1CCS(=O)(=O)C1 (centres undefined),17*,-9,0,5,-1,/,-1,
COc1ccc(S(=O)(=O)N2CCC(C(=O)Nc3c4c(nn3-c3ccccc3)CCC4)CC2)cc1,/,/,/,/,-5,/,/,
CCCn1nnnc1NCc1ccc(N2CCCC2)cc1,+,-3,-5,0,9,/,/,HeLa tox=4
Cc1ccc(S(=O)(=O)NCCC(=O)O)cc1,33*,-1,-8,-2,-16,/,0,
COc1ccc(-c2ccc(N3CCC(C(=O)N4CCN(c5ccc(F)cc5)CC4)CC3)nn2)cc1,/,/,/,/,-10,/,/,
CCOc1ccc(Nc2nc3c(c(=O)[nH]2)CCCC3)cc1,145*,2,13,-1,-4,/,885,
CC(=O)O[C@H]1CC[C@@]2(C)C(CCC3C2CC[C@]2(C)OC(=O)CCC32)C1 (some centres undefined),i,7,5,22,-9,/,/,
COc1ccccc1Nc1nc(NCc2ccco2)c2ccccc2n1,0,8,-2,1,10,-3,/,
COc1ccc(S(=O)(=O)Nc2ccc(S(=O)(=O)N3CCOCC3)cc2)cc1C,18*,-6,18,-22,2,/,0,
O=C(c1ccc2nc[nH]c2c1)N1CCC(Oc2ncccn2)CC1,/,/,/,/,5,/,/,
CN(C)CCn1ncc(-c2ccc(F)cc2)c1-c1ccncc1,/,/,/,/,5,/,/,
COc1ccc2nc(Nc3nc(CSc4nc5ccccc5[nH]4)cc(=O)[nH]3)nc(C)c2c1,0,7,4,-1,-8,0,/,
Cc1ccc(CN(Cc2cc3cc(C)ccc3[nH]c2=O)C(=O)N2CCOCC2)cc1,17*,7,0,-20,-12,/,7,
CCOC(=O)c1c(-c2ccccc2)csc1NC(=O)c1nn(CC)cc1Br,14,2,-7,-19,-14,1,0,
CCOc1ccc(NC(=O)Nc2ccc3nsnc3c2)cc1,i,-15,13,19,-11,0,/,
Cc1ccc(C(=O)OCC(=O)NCCNC(=O)COC(=O)c2ccc(C)s2)s1,12,3,-10,/,-11,1,0,
CC(=O)Nc1ccc(S(=O)(=O)NCCC(=O)OCC(=O)c2cc(C)ccc2C)cc1,14,5,-6,/,-3,0,0,
CCCCc1cc2c(cc1NC(=O)CN1CCCCC1)OCCO2,14,3,2,6,-5,0,0,
C=CCN1C(=O)c2ccc(C(=O)N(CC)CC(=O)Nc3cc(Cl)ccc3C)cc2C1=O,15*,0,-2,/,3,0,0,
CCOC(=O)c1sc2cc([N+](=O)[O-])cc(SCCO)c2c1N,23*,-13,-9,-4,-9,1,0,
COc1ccc(S(=O)(=O)N2CCCC(C(=O)NCc3ccncc3)C2)cc1 (centres undefined),32*,6,1,10,-22,/,0,
SMILES,Vc quorum ag-1,PrPC surface inh,CCHF vOTU inh,VHR inh abs,PriA SSB inh,TcdB GH inh,Vc quorum ag-2,others
COc1ccc(NS(=O)(=O)c2ccc(S(=O)(=O)N3CCOCC3)cc2)cc1,0,12,9,7,13,1,/,
CCOc1ccc(S(=O)(=O)N(CCO)CCO)cc1-c1nc2c(C(C)(C)C)nn(C)c2c(=O)[nH]1,12,3,5,-2,-3,/,0,
FC(F)(F)c1nnc2sc(-c3cccs3)nn12,17*,8,2,-19,-4,/,4,
COc1cccc(NC(=O)C2CC(=O)OC23CCOC(C)(C)C3)c1 (centres undefined),18,-6,0,19,11,/,0,
Cc1ccc(C)c(C(=O)COC(=O)CNS(=O)(=O)c2ccccc2)c1,0,8,1,7,-7,1,/,
CC(NC(=O)C(=O)NCc1ccc(F)cc1)C(c1cccs1)N1CCN(c2ccccc2F)CC1 (centres undefined),/,/,/,/,-17,/,/,
CN1CCN([C@@H](CNC(=O)C(=O)NCc2ccccc2Cl)c2ccc(F)cc2)CC1,/,/,/,/,6,/,/,
CCn1nnnc1NCc1cccn1C,0,2,15,31,-11,/,/,HeLa tox=-1
CCN(CC)S(=O)(=O)c1cccc(-c2nn(-c3ccccc3)cc2/C=C(\C#N)C(=O)NCc2ccco2)c1,0,-6,-21,-16,-1,/,/,
CCCCN(CC)S(=O)(=O)c1ccc(C(=O)N(CCCN(C)C)c2nc3cc(C)cc(C)c3s2)cc1,-6,-9,1,10,29,/,/,
Cc1ccccc1NC(=S)N/N=C1\CC(C)(C)Oc2ccc(O)cc21,0,-5,-3,10,/,1,/,
Cc1cc(C(=O)NCCCn2ccc3cccnc32)c(C)o1,/,/,/,/,-3,/,/,
O=C(O)CCC(=O)NNc1ccc([N+](=O)[O-])cc1[N+](=O)[O-],/,/,/,/,1,/,/,
CCC(C)n1cnc2c(=O)oc3ccccc3c21 (centres undefined),114*,-2,11,17,-14,2,21,
Cc1ccc2oc(C(=O)NCCSc3c[nH]c4ccccc34)cc2n1,/,/,/,/,9,/,/,
O=C(NCc1ccccc1F)C(=O)NCC1CCCN1S(=O)(=O)c1ccccc1 (centres undefined),12,1,-4,/,-13,2,1,
CCN(CC)c1ccc(NC2=C(Cl)C(=O)c3ccccc3C2=O)cc1,0,/,/,-13,63,/,/,
O=C(CN1C(=O)CSC1=O)NC1CCCCC1,17*,-8,1,9,-10,/,3,
COc1ccc(OCCN2CCC(C(=O)NC(c3ccc(F)cc3)c3ccc4ccccc4n3)CC2)cc1 (centres undefined),0,-11,-4,/,/,0,/,
O=C(O)c1[nH]c2ccccc2c1NS(=O)(=O)Cc1ccccc1,7,5,-6,-6,12,/,0,
CC(=O)c1ccc(S(=O)(=O)Nc2cccc(-c3ccc4nncn4n3)c2)cc1,23*,-12,-4,25,0,/,0,
CC1CCCCC1NC(=O)COC(=O)c1ccccc1NC(=O)c1ccco1 (centres undefined),21*,-3,8,-5,5,/,0,
CCn1c(CC(=O)Nc2cccc(Cl)c2Cl)nnc1SCCOc1ccc(OC)cc1,/,/,/,23,-5,0,i,HeLa tox=7
COCCCN1C(=O)C(=O)C(=C(O)c2ccc(S(=O)(=O)N3CCOCC3)cc2)C1c1ccc(C(C)C)cc1 (centres undefined),/,/,/,/,-3,/,/,
O=C(N/N=C/c1cccc([N+](=O)[O-])c1)c1cccc(Br)c1,0,-1,-11,10,/,-1,/,
CCCCN(C)CCNC(=O)c1ccc2c(c1)NC(=O)C(N1CCCCC1)S2 (centres undefined),17*,1,2,24,-9,/,0,
COC(C(=O)Nc1ccccc1C(=O)N1CCOCC1)c1ccccc1 (centres undefined),11,0,4,-4,-6,0,0,
